Screening results (PubChem)
ATXN2 expr inh = ATXN2 expression inhibition | HEK-293 ATXN2-luciferase reporter, luminescence, 24 h | actives 0.72% (n = 360,000) | AID 1745845 | Potency, µM (doses to about 57 µM), without a hit: at the highest dose activity change, negative = inhibition, hits mostly inhibitors; also: potency is read from the fitted curve at half-maximal effect; % is scaled to controls: 0 for no effect and ±100 for the full control effect; nearly all actives have a fitted effect of over 55% in size
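qHTS (up to 57 uM final) was run with 24 h compound exposure of reporter cells at 37 °C. Each well was multiplexed: SteadyGlo luminescence measured ATXN2-luciferase expression after a fluorogenic Gly-Phe-AFC viability readout (25 uM final).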
MCF10A rereplic = induces DNA re-replication in MCF 10a normal breast cells | MCF 10A DNA re-replication, Hoechst nuclear intensity, 48 h | Potency, µM (top dose mostly 46.1 µM), inactives show at the highest dose activity, positive = re-replication, hits mostly activators | actives 2.9% (n = 350,000); also: potency is read from the fitted curve at half-maximal effect; % of control where 0% means no effect; nearly all actives have a fitted effect of over 50% in size
PINK1 expr mod = PINK1 expression modulation; PINK1 immunofluorescence, high-content cytometry, 24 h; Potency, µM (titrated, usually from 76.6 µM), inactives show at the highest dose activation (PINK1 increase), usual class: activators; actives 0.2% (n = 410,000); AID 624263; active = well fitted activation curve with a large enough effect; inconclusive = small, poorly fitted or top-dose-only effect; cell line not stated here; also: potency is read from the fitted curve at half-maximal effect; % of control where 0% means no effect; nearly all actives have a fitted effect of over 65% in size
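Compound titrations (5 concentrations, 24 h) on a stable cell line; DMSO and CCCP controls. Endpoint: fixed-cell PINK1 immunofluorescence with mitochondrial, cell and nuclear markers, scanned by microplate cytometer.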
IL1B secr inh = inflammasome signaling inhibition, IL-1 beta readout | THP-1 LPS/ATP IL-1B secretion, AlphaLISA, 16 h; active compounds read low | activity change, % at 57.5 µM | actives 4.7% (n = 360,000); in the data active = activity change below about -50%; inconclusive = mostly about -30% to -49%; also: % is scaled to controls: 0 for no effect and ±100 for the full control effect
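Secreted IL-1B measured by AlphaLISA bead assay after 16 h compound exposure of THP-1 cells; compounds (final up to 57.5 uM) added 1 h before LPS (250 ng/mL) and ATP (1.25 mM) stimulation; lower signal means less secretion.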
ATXN viability = reduces viability in counter-screen for ATXN expression inhibitors; S2 cells (HEK-293 line with an ATXN2-luciferase reporter) viability, CellTiter-Fluor protease fluorescence, 24 h; Potency, µM (doses to about 56.7 µM), most hits filed as cytotoxic; actives 0.49% (n = 400,000); AID 651635; also: potency is read from the fitted curve at half-maximal effect; nearly all actives have a fitted effect of over 40% in size
SW480 rereplic = inducers of DNA re-replication in SW480 colon cancer cells; SW480 DNA re-replication, Hoechst DNA content imaging, 48 h; Potency, µM (titrated, usually from 46.1 µM), for inactives: top-dose re-replication activation, hits mostly activators; actives 1.8% (n = 340,000); AID 624297; also: potency is read from the fitted curve at half-maximal effect; % of control where 0% means no effect; nearly all actives have a fitted effect of over 55% in size
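Cells (250 per well) received 23 nL compound or DMSO by pin tool and were kept 48 hr at 37 C, 5% CO2. Nuclei were then stained with Hoechst for 40 min and scanned for DNA content.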
An asterisk follows results filed as active; i = inactive; ? = inconclusive; . = not tested or not shown; [ ] = another dose, or the depositor's remark. Rows were chosen to be rich in hits. Some 7.1% of all compounds tested hit in one or more screens of this group. Unless noted, calls follow the shape of the dose curve; as a rule, active = well fitted curve in the direction sought with a large enough effect; inconclusive = small, poorly fitted or top-dose-only effect, or another doubt; inactive = no such curve, though single readings can be large; an effect the other way counts as inactive or inconclusive.

SMILES	ATXN2 expr inh	MCF10A rereplic	PINK1 expr mod	IL1B secr inh	ATXN viability	SW480 rereplic
O=[N+]([O-])c1ccc(-[n+]2ccc3ccccc3c2)c([N+](=O)[O-])c1	?	?	-1.9%	-104.8*	11.2µM*	?
CCCn1nc(NC(=O)CC(C)C)c2cc3ccccc3nc21	-4.7%	?	0.7%[38.3 µM]	19.4	i	0.6%
Cc1cc(NC(=O)COC(=O)C(Nc2ccc(C(F)(F)F)cc2Cl)C(C)C)no1 (configuration not stated)	?	20.6µM*	21.4%	-12.7	?	22.8%
COc1ccccc1Cn1c(=S)[nH]c2cc(C(=O)N3CCCC(C)C3)ccc2c1=O (configuration not stated)	.	.	4.2%	-26.3	i	.
COc1ccc(NC(=O)C2CCN(C3=NS(=O)(=O)C(c4ccc(C)c(C)c4)=C3C)CC2)c(OC)c1	-15.2%	.	4.7%	.	i	.
CCOc1cc2[nH]c(=S)n(CCC(=O)NC3CCCCC3)c(=O)c2cc1OCC	.	.	0.5%	-11.6	i	.
CC(C)OCCCNC(=O)c1nn(C)c2c1CSc1ccccc1-2	.	.	-0.4%	.	.	.
COc1ccc(CCN(C)CC(O)COC(c2ccc(F)cc2)c2ccc(F)cc2)cc1OC (configuration not stated)	-19.7%	?	1.9%	-92.3*	i	?
COc1ccc(C(=O)CC(c2ccccc2)S(=O)(=O)c2ccc(C)cc2)cc1 (configuration not stated)	.	0.4%	.	.	.	1.4%
O=C(NN1CCOCC1)c1cccc2ccccc12	-6.7%	-1.7%	-1.4%	0.6	?	-0.3%
Cc1cccc(CCNC(=O)c2cccc3c2C(=O)N(C2CCCCC2)C3)c1	-15.1%	?	9.4%	-65.6*	i	5.5%
CC1=C(C(=O)Nc2ccccc2)C(c2ccncc2)C(C#N)=C(SCC(=O)NC2CC2)N1 (configuration not stated)	6.3%	-6.2%	-1.6%	15.4	i	-2.6%
Cc1nc(N/N=C/c2cccc([N+](=O)[O-])c2)cc(N2CCCCC2)n1	.	.	6.9%	26.4	.	.
Cc1cccc(CSC(=N)N)c1	5.3%	6.3%	1.2%	-16.8	i	0.2%
CCS(=O)(=O)c1nc(S(=O)(=O)c2ccc(Cl)cc2)c(NCCCN2CCOCC2)s1	6.3%	2.1%	0.2%	-51.3*	i	-0.3%
CC1CN(CC(=O)N2CCN(Cc3nccn3C)CC2)Cc2cc(Cl)ccc2O1 (configuration not stated)	.	.	-0.9%	.	i	.
CCSc1ncc(Cl)c(C(=O)Nc2sc3c(c2C(=O)OC)CCCC3)n1	.	.	0.5%	.	.	.
CN(c1ncnc2onc(-c3cccc(Cl)c3)c12)C1CCCCC1	-11.6%	.	6.8%	.	i	.
CCOC(=O)c1cc(-c2ccc(F)cc2)n(CCC(=O)NCc2ccc(C)cc2)c1C	.	.	-0.9%	.	.	.
NC(=O)COCCN1CCN(C(c2ccccc2)c2ccc(Cl)cc2)CC1 (configuration not stated)	1.6%	.	.	.	i	.
CCOC(=O)c1sc(N(Cc2ccccc2)C(=O)CCl)nc1C	42.1%	?	4.0%	-100.6*	i	-4.4%
Cc1ccc(NC(=O)CCC(=O)N/N=C/c2ccccc2O)cc1	.	0.8%	0.6%	111.7	?	11.5%
CC(NCCN(C)C)C1CCC2C3CCc4cc(O)ccc4C3CCC12C (configuration not stated)	0.0%	27.7%	-7.2%	-102.4*	?	?
CC(C)(C)N(Cc1ccccc1)C(=O)c1ccc(Br)o1	-5.6%	?	5.7%	-6.9	i	3.9%
CCOc1cc(/C=N/Nc2cc(C)nc(-n3nc(C)cc3C)n2)ccc1O	1.26µM*	?	0.4%	112.7	?	?
SMILES	ATXN2 expr inh	MCF10A rereplic	PINK1 expr mod	IL1B secr inh	ATXN viability	SW480 rereplic
Clc1ccccc1CNCCCSc1nnnn1-c1ccccc1	-4.9%	.	0.8%	.	i	.
CCn1cc2nc(SCC(=O)Nc3ccc(OC)cc3OC)n(Cc3ccc(OC)cc3)c(=O)c2n1	-11.9%	3.26µM*	13.6%	6.4	?	7.31µM*
CCOc1ccc(CNC(=O)CCS(=O)(=O)c2cc3c(cc2Cl)NC(=O)CO3)cc1OC	7.6%	.	2.3%	.	i	.
O=C(/C=C/c1ccco1)Nc1ccc2c(c1)OCCO2	6.9%	10.3%	0.6%	-70.3*	i	7.4%
COc1ccc(C2c3c(-c4ccccc4O)n[nH]c3C(=O)N2CCc2ccccc2)cc1 (configuration not stated)	.	.	15.6%	.	.	.
O=C(c1ccc(S(=O)(=O)Cc2cc(F)ccc2F)c([N+](=O)[O-])c1)N1CCCCC1	7.9%	28.2%	-4.5%	-110.5*	?	?
Cc1ccccc1CNC(=O)c1ccc(CS(=O)Cc2ccc(Cl)cc2)o1 (configuration not stated)	.	.	-1.6%	.	.	.
Cc1ccc(NC(=O)CSc2nc(=O)n(CCN(C)C)c3c2CCCC3)cc1Cl	-22.7%	12.1%	-2.5%	-87.3*	i	?
COc1cc(NC(=O)CNS(=O)(=O)c2cccs2)cc(OC)c1OC	6.6%	.	-4.4%	.	i	.
O=C(COC(=O)c1ccc2c(c1)C(=O)N(c1cccc3ncccc13)C2=O)c1ccc(Cl)cc1	?	6.51µM*	10.0%	11.1	?	?
c1nc2nc(Nc3ccc(N4CCOCC4)cc3)nc(NC3CCCCC3)c2[nH]1	24.3µM*	.	.	.	.	.
CCn1c(SCC(=O)Nc2ccccc2OC)nc2ccccc2c1=O	?	?	.	-71.7*	i	27.1%
Nc1ccc(-c2nc3cc(N)ccc3o2)cc1	-19.6%	10.9%	1.1%	-53.5*	i	-6.3%
Nc1ccc(C(=O)N/N=C\c2cc(N=Nc3cccc4ccccc34)ccc2O)cc1	5.62µM*	423.2%[0.0737 µM]	-0.8%	26.5	?	?
COc1ccc2c(C)cc(=O)oc2c1	9.7%	-2.6%	-0.3%	-18.6	i	?
COc1ccc2[nH]c(=O)c3c(c2c1)OC(C)(C)C=C3	19.7%	?	0.0%	-106.1*	i	3.1%
COc1ccc(CNC(=O)c2cccc3c(-c4ccc(F)c(F)c4)coc23)cc1OC	0.0%	.	-0.7%	-10.4	i	.
COc1ccc(C2=NC(C)(C)N(CC(=O)Nc3cccc(C)c3)C2=O)cc1	.	.	2.2%	.	.	.
CCN1CCC(NCCc2ccc(F)cc2)CC1	-18.0%	18.4µM*	-1.2%	-53.8*	i	-2.6%
O=C(/C=C/c1cccnc1)c1ccc(O)cc1	35.0%	?	3.4%	-97.9*	i	20.6µM*
COc1ccc(CN2C(=O)CSCC2(C)C(=O)Nc2c(C)cccc2C)cc1OC (configuration not stated)	.	.	.	-9.6	.	.
